Our source for the outcome and AC50 values is PubChem BioAssay (EPA / NIEHS).

Usually AC50 stands for the concentration giving half of the maximal activity seen.

Calls of active or inactive are those of the source. The calls were made as follows: active = hit-call score of the fitted dose curve at least 0.9, where 1 is the maximum; inactive = score below 0.9.

Read-out in the assay: Thyroid Hormone Responsive (THRSP), THRSP (gene 7069)
Briefly: LTEA_HepaRG_THRSP: Life Technologies and Expression Analysis (LTEA) Assay for Thyroid Hormone Responsive (THRSP) using HepaRG (AID 2283536). The following applies: mRNA level, 48 h; actives raise or lower the signal. In outline:
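Differentiated human HepaRG cells were exposed in duplicate for 48 h in serum-free induction medium to eight concentrations (top 100 uM, half-log steps, 0.5% DMSO). Expression was quantified by TaqMan qRT-PCR, normalized to ACTB, GAPDH and POLR2A, with bidirectional fitting against DMSO.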
With `O=c1n(CC2CO2)c(=O)n(CC2CO2)c(=O)n1CC1CO1` (stereo not given), the result was inactive. Still for that read-out and setting: in the case of `O=C1CCC(N2C(=O)c3ccccc3C2=O)C(=O)N1` (stereo not given) it was “inactive”; in that of `Cc1ccc(S(=O)(=O)O)cc1C`, “inactive”; in that of `C1N2CN3CN1CN(C2)C3`, “inactive”.

As for `COC(=O)c1c(Cl)c(Cl)c(C(=O)OC)c(Cl)c1Cl`, the call was inactive. With `CN(C)c1ccc(N=NS(=O)(=O)O)cc1`, the AC50 was 11.1 µM (active). For `CC(C)CC(C)(O)C#CC(C)(O)CC(C)C` (stereo not given), the call was inactive. The same measure, in the same setting: in the case of `O=C1OC(=O)C2C3C=CC(C3)C12` (stereo not given) it was “inactive”; in that of `COC(=O)c1ccccc1O`, “inactive”.

Consider `O=C(CCCCCCCCc1cccnc1)N1CCC(C=C(c2ccccc2)c2ccccc2)CC1`, for which the concentration at half-maximal activity (AC50) is 18.8 µM (active). With `C[C@](N)(Cc1ccc(O)c(O)c1)C(=O)O`, the compound was called inactive. With `Cn1cnc([N+](=O)[O-])c1Sc1ncnc2nc[nH]c12`, the AC50 is 10.7 µM (active). As to `O=C1CCCCCN1`, the call was inactive. On to `Oc1ccc2c(c1)-c1ccccc1C2`, for which the AC50 is 13.9 µM (active). Turning to `CC(C)=CCC/C(C)=C\CO`, the result was inactive. On to `CCC(C)(C)C(=O)O[C@H]1C[C@@H](C)C=C2C=C[C@H](C)[C@H](CC[C@@H]3C[C@@H](O)CC(=O)O3)[C@H]21`, for which the AC50 was 25.4 µM (active). As to `Nc1cccc(N)c1`, the call was inactive. Regarding `Nc1nc2ncc(CNc3ccc(C(=O)N[C@@H](CCC(=O)O)C(=O)O)cc3)nc2c(=O)[nH]1`, the call was inactive.

Regarding `Cn1c(=O)c2c(ncn2C)n(C)c1=O`, the result was inactive. On to `O=C(OC[C@H]1O[C@@H](OC(=O)c2cc(O)c(O)c(OC(=O)c3cc(O)c(O)c(O)c3)c2)[C@H](OC(=O)c2cc(O)c(O)c(OC(=O)c3cc(O)c(O)c(O)c3)c2)[C@@H](OC(=O)c2cc(O)c(O)c(OC(=O)c3cc(O)c(O)c(O)c3)c2)[C@@H]1OC(=O)c1cc(O)c(O)c(OC(=O)c2cc(O)c(O)c(O)c2)c1)c1cc(O)c(O)c(OC(=O)c2cc(O)c(O)c(O)c2)c1`, for which the AC50 is 6.1 µM (active).
